# Results reported in article PMC11006913.
# Numbering of substitutions follows the chain as printed.
# Legend:
# Assay in all cases: PBM; 200 nM protein, PBS
# Conditions in all cases: dsDNA, one strand shown
# CRX [1] = target: CRX (Homo sapiens, UniProt O43186 26-111)
# CRX [2] = target: CRX (Homo sapiens, UniProt O43186 26-111, E42D)
# CRX [3] = target: CRX (Homo sapiens, UniProt O43186 26-111, R41L)
# PITX2 = PITX2 (Homo sapiens, UniProt Q99697 72-157)
# NKX2-4 [4] = target: T1, NKX2-4 (Homo sapiens, UniProt Q9H2Z4 175-261, P217L)
# T1 sequence: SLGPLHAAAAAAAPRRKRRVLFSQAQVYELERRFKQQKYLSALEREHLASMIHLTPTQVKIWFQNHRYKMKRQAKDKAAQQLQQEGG
# HOXB9 [5] = target: HOXB9 (Homo sapiens, UniProt P17482 171-250, T197M)
# Chain of HOXB9 (Homo sapiens, UniProt P17482 171-250, T197M) (P17482 171-250 T197M): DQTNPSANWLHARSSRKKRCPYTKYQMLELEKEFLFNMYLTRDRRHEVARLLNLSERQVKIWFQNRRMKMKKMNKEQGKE
# NKX2-4 [6] = target: T2, NKX2-4 (Homo sapiens, UniProt Q9H2Z4 175-261, T231S)
# T2 sequence: T1 sequence with L43P, T57S
# NKX2-4 [7] = target: T3, NKX2-4 (Homo sapiens, UniProt Q9H2Z4 175-261)
# T3 sequence: T1 sequence with L43P
# HOXB9 [8] = target: HOXB9 (Homo sapiens, UniProt P17482 171-250)
# Chain of HOXB9 (Homo sapiens, UniProt P17482 171-250) (P17482 171-250): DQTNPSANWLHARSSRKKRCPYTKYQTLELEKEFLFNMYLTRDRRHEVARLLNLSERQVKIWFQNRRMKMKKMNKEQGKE
# NKX2-4 [9] = target: T4, NKX2-4 (Homo sapiens, UniProt Q9H2Z4 175-261, R246Q)
# T4 sequence: T1 sequence with L43P, R72Q
# HOXB9 [10] = target: HOXB9 (Homo sapiens, UniProt P17482 171-250, R186Q)
# Chain of HOXB9 (Homo sapiens, UniProt P17482 171-250, R186Q) (P17482 171-250 R186Q): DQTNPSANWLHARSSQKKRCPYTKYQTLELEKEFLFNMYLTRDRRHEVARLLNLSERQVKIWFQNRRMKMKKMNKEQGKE
# HOXB6 = HOXB6 (Homo sapiens, UniProt P17509 132-218)
# Chain of HOXB6 (P17509 132-218): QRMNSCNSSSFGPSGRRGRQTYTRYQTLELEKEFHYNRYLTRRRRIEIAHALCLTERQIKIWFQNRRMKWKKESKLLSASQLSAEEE
# HOXC9 [11] = target: HOXC9 (Homo sapiens, UniProt P31274 178-260, K195R)
# Chain of HOXC9 (Homo sapiens, UniProt P31274 178-260, K195R) (P31274 178-260 K195R): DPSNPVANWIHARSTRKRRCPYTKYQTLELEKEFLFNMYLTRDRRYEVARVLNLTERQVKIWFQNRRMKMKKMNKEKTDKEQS
# NKX2-6 = target: T5, NKX2-6 (Homo sapiens, UniProt A6NCS4 118-204, R150C)
# T5 sequence: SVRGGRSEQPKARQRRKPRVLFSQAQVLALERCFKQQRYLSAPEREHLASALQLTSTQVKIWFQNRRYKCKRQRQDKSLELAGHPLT
# HOXC9 [12] = target: HOXC9 (Homo sapiens, UniProt P31274 178-260)
# Chain of HOXC9 (Homo sapiens, UniProt P31274 178-260) (P31274 178-260): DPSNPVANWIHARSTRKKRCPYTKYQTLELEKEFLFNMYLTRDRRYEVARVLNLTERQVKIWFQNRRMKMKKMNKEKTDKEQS
# ALX1 [13] = target: ALX1 (Homo sapiens, UniProt Q15699 118-204, L144V)
# Chain of ALX1 (Homo sapiens, UniProt Q15699 118-204, L144V) (Q15699 118-204 L144V): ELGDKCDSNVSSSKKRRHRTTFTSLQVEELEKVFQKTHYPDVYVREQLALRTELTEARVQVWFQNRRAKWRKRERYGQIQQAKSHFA
# HOXC9 [14] = target: HOXC9 (Homo sapiens, UniProt P31274 178-260, R193K)
# Chain of HOXC9 (Homo sapiens, UniProt P31274 178-260, R193K) (P31274 178-260 R193K): as the sequence (P31274 178-260) above, with R16K counted along it
# ALX1 [15] = target: ALX1 (Homo sapiens, UniProt Q15699 118-204, L144R)
# Chain of ALX1 (Homo sapiens, UniProt Q15699 118-204, L144R) (Q15699 118-204 L144R): as the sequence (Q15699 118-204 L144V) above, with V27R counted along it
# HOXC9 [16] = target: HOXC9 (Homo sapiens, UniProt P31274 178-260, R222W)
# Chain of HOXC9 (Homo sapiens, UniProt P31274 178-260, R222W) (P31274 178-260 R222W): as the sequence (P31274 178-260) above, with R45W counted along it
# ALX1 [17] = target: ALX1 (Homo sapiens, UniProt Q15699 118-204)
# Chain of ALX1 (Homo sapiens, UniProt Q15699 118-204) (Q15699 118-204): as the sequence (Q15699 118-204 L144V) above, with V27L counted along it
# Chain of CRX (Homo sapiens, UniProt O43186 26-111, E42D) (O43186 26-111 E42D): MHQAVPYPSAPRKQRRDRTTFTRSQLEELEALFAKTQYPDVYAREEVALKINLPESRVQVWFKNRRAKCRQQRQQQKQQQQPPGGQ
# Chain of CRX (Homo sapiens, UniProt O43186 26-111, R41L) (O43186 26-111 R41L): as the sequence (O43186 26-111 E42D) above, with R16L, D17E counted along it
# Chain of CRX (Homo sapiens, UniProt O43186 26-111) (O43186 26-111): as the sequence (O43186 26-111 E42D) above, with D17E counted along it
sequence,measurement,setting,value
AATCACTA,binding signal,CRX [1],"10.3 upbm affinity estimate (log intensity, higher = more binding, comparable within an allelic series)"
same,binding signal,CRX [2],"10.2 upbm affinity estimate (log intensity, higher = more binding, comparable within an allelic series)"
same,binding signal,CRX [3],"9.96 upbm affinity estimate (log intensity, higher = more binding, comparable within an allelic series)"
GTTTAAAA,binding signal,CRX [1],"9.91 upbm affinity estimate (log intensity, higher = more binding, comparable within an allelic series)"
same,binding signal,CRX [2],"9.79 upbm affinity estimate (log intensity, higher = more binding, comparable within an allelic series)"
same,binding signal,CRX [3],"9.59 upbm affinity estimate (log intensity, higher = more binding, comparable within an allelic series)"
GTAATCCA,binding signal,CRX [1],"12.9 upbm affinity estimate (log intensity, higher = more binding, comparable within an allelic series)"
same,binding signal,PITX2,"12.9 upbm affinity estimate (log intensity, higher = more binding, comparable within an allelic series)"
same,binding signal,CRX [3],"12.7 upbm affinity estimate (log intensity, higher = more binding, comparable within an allelic series)"
CTTAAGCC,binding signal,CRX [1],"12.7 upbm affinity estimate (log intensity, higher = more binding, comparable within an allelic series)"
same,binding signal,CRX [3],"11.9 upbm affinity estimate (log intensity, higher = more binding, comparable within an allelic series)"
CGAACCTC,binding signal,CRX [1],"8.5 upbm affinity estimate (log intensity, higher = more binding, comparable within an allelic series)"
same,binding signal,CRX [2],"8.36 upbm affinity estimate (log intensity, higher = more binding, comparable within an allelic series)"
same,binding signal,CRX [3],"8.33 upbm affinity estimate (log intensity, higher = more binding, comparable within an allelic series)"
GCCTGACA,binding signal,CRX [1],"8.49 upbm affinity estimate (log intensity, higher = more binding, comparable within an allelic series)"
same,binding signal,CRX [2],"8.43 upbm affinity estimate (log intensity, higher = more binding, comparable within an allelic series)"
same,binding signal,CRX [3],"8.39 upbm affinity estimate (log intensity, higher = more binding, comparable within an allelic series)"
AGAGAGAC,binding signal,CRX [1],"8.36 upbm affinity estimate (log intensity, higher = more binding, comparable within an allelic series)"
same,binding signal,CRX [2],"8.46 upbm affinity estimate (log intensity, higher = more binding, comparable within an allelic series)"
same,binding signal,CRX [3],"8.33 upbm affinity estimate (log intensity, higher = more binding, comparable within an allelic series)"
GATTATAA,binding signal,CRX [1],"12.7 upbm affinity estimate (log intensity, higher = more binding, comparable within an allelic series)"
same,binding signal,CRX [2],"12.6 upbm affinity estimate (log intensity, higher = more binding, comparable within an allelic series)"
same,binding signal,CRX [3],"12.6 upbm affinity estimate (log intensity, higher = more binding, comparable within an allelic series)"
AGAGGGCC,binding signal,NKX2-4 [4],"11.7 upbm affinity estimate (log intensity, higher = more binding, comparable within an allelic series)"
same,binding signal,HOXB9 [5],"8.51 upbm affinity estimate (log intensity, higher = more binding, comparable within an allelic series)"
same,binding signal,NKX2-4 [6],"12 upbm affinity estimate (log intensity, higher = more binding, comparable within an allelic series)"
same,binding signal,NKX2-4 [7],"11.7 upbm affinity estimate (log intensity, higher = more binding, comparable within an allelic series)"
same,binding signal,HOXB9 [8],"8.69 upbm affinity estimate (log intensity, higher = more binding, comparable within an allelic series)"
same,binding signal,NKX2-4 [9],"11.9 upbm affinity estimate (log intensity, higher = more binding, comparable within an allelic series)"
same,binding signal,HOXB9 [10],"8.57 upbm affinity estimate (log intensity, higher = more binding, comparable within an allelic series)"
ATAATATC,binding signal,CRX [1],"11.2 upbm affinity estimate (log intensity, higher = more binding, comparable within an allelic series)"
same,binding signal,CRX [2],"10.9 upbm affinity estimate (log intensity, higher = more binding, comparable within an allelic series)"
same,binding signal,CRX [3],"10.8 upbm affinity estimate (log intensity, higher = more binding, comparable within an allelic series)"
same,binding signal,HOXB6,"10.8 upbm affinity estimate (log intensity, higher = more binding, comparable within an allelic series)"
AAGATTAT,binding signal,CRX [1],"12.9 upbm affinity estimate (log intensity, higher = more binding, comparable within an allelic series)"
same,binding signal,CRX [2],"12.8 upbm affinity estimate (log intensity, higher = more binding, comparable within an allelic series)"
same,binding signal,CRX [3],"12.8 upbm affinity estimate (log intensity, higher = more binding, comparable within an allelic series)"
GCTGCCGA,binding signal,NKX2-4 [4],"9.14 upbm affinity estimate (log intensity, higher = more binding, comparable within an allelic series)"
same,binding signal,HOXC9 [11],"9.65 upbm affinity estimate (log intensity, higher = more binding, comparable within an allelic series)"
same,binding signal,NKX2-4 [6],"9.11 upbm affinity estimate (log intensity, higher = more binding, comparable within an allelic series)"
same,binding signal,NKX2-4 [7],"9.11 upbm affinity estimate (log intensity, higher = more binding, comparable within an allelic series)"
same,binding signal,NKX2-6,"9.17 upbm affinity estimate (log intensity, higher = more binding, comparable within an allelic series)"
same,binding signal,HOXC9 [12],"9.69 upbm affinity estimate (log intensity, higher = more binding, comparable within an allelic series)"
same,binding signal,ALX1 [13],"6.5 upbm affinity estimate (log intensity, higher = more binding, comparable within an allelic series)"
same,binding signal,HOXC9 [14],"9.57 upbm affinity estimate (log intensity, higher = more binding, comparable within an allelic series)"
same,binding signal,ALX1 [15],"6.4 upbm affinity estimate (log intensity, higher = more binding, comparable within an allelic series)"
same,binding signal,NKX2-4 [9],"9.29 upbm affinity estimate (log intensity, higher = more binding, comparable within an allelic series)"
same,binding signal,HOXC9 [16],"9.8 upbm affinity estimate (log intensity, higher = more binding, comparable within an allelic series)"
same,binding signal,ALX1 [17],"6.43 upbm affinity estimate (log intensity, higher = more binding, comparable within an allelic series)"
AGGCTTAA,binding signal,CRX [1],"12.8 upbm affinity estimate (log intensity, higher = more binding, comparable within an allelic series)"
same,binding signal,CRX [3],"12.1 upbm affinity estimate (log intensity, higher = more binding, comparable within an allelic series)"
AATTCCAT,binding signal,CRX [1],"10.2 upbm affinity estimate (log intensity, higher = more binding, comparable within an allelic series)"
same,binding signal,CRX [2],"10.1 upbm affinity estimate (log intensity, higher = more binding, comparable within an allelic series)"
same,binding signal,CRX [3],"9.91 upbm affinity estimate (log intensity, higher = more binding, comparable within an allelic series)"
GGGCTTAA,binding signal,CRX [1],"12.7 upbm affinity estimate (log intensity, higher = more binding, comparable within an allelic series)"
same,binding signal,PITX2,"12.7 upbm affinity estimate (log intensity, higher = more binding, comparable within an allelic series)"
same,binding signal,CRX [3],"12.1 upbm affinity estimate (log intensity, higher = more binding, comparable within an allelic series)"
AGATTAGG,binding signal,CRX [1],"12.7 upbm affinity estimate (log intensity, higher = more binding, comparable within an allelic series)"
same,binding signal,PITX2,"12.3 upbm affinity estimate (log intensity, higher = more binding, comparable within an allelic series)"
same,binding signal,CRX [3],"12.2 upbm affinity estimate (log intensity, higher = more binding, comparable within an allelic series)"
GATAAACC,binding signal,CRX [1],"11.4 upbm affinity estimate (log intensity, higher = more binding, comparable within an allelic series)"
same,binding signal,CRX [2],"11.1 upbm affinity estimate (log intensity, higher = more binding, comparable within an allelic series)"
same,binding signal,CRX [3],"10.9 upbm affinity estimate (log intensity, higher = more binding, comparable within an allelic series)"
GGTTGCCA,binding signal,CRX [1],"8.28 upbm affinity estimate (log intensity, higher = more binding, comparable within an allelic series)"
same,binding signal,CRX [2],"8.39 upbm affinity estimate (log intensity, higher = more binding, comparable within an allelic series)"
same,binding signal,CRX [3],"8.41 upbm affinity estimate (log intensity, higher = more binding, comparable within an allelic series)"
